# High-throughput results (PubChem)
# Sampled rows, rich in hits. Any-hit rate of the full collection: about 1.2%.
# SARS 3CLpro inh: SARS-CoV 3CLpro protease inhibitors, primary screen, biochemical, quenched FRET; recombinant SARS-CoV 3CLpro, quenched FRET peptide cleavage; inhibition, % at 6 µM; actives 0.14% (n = 290,000); AID 1706, 2009; in the data active = inhibition above about 12%
# BJeLR lethal: MLPCN primary cell-based screen for lethality selective to Ras in HRASV12 cells | BJeLR (HRASV12) viability, CellTiter-Glo ATP luminescence, 48 h | actives 0.17% (n = 300,000) | inhibition, % (test concentration not listed); in the data active = inhibition above about 50%
# PrP UTR inh: inhibition of PrP 5' UTR reporter expression; cell-based PrP 5' UTR mRNA reporter, plate reader; actives 0.35% (n = 340,000); inhibition, % (test concentration not listed); in the data active = inhibition above about 52%; also: 0 = median of the neutral control wells
# PrPC surface inh: inhibitors of human cell surface prion protein PrPC, primary screen, cell-based, TR-FRET | Major prion protein (Homo sapiens), P04156 | TR-FRET read-out | inhibition, % at 13.8 µM | actives 0.43% (n = 370,000); in the data active = inhibition above about 24%; also: 0% = median of the test wells and 100% = reference compound wells
# PriA SSB inh: inhibitors of Klebsiella pneumoniae PriA binding to SSB C-terminal tail, primary screen, biochemical, AlphaScreen; PriA–SSB C-terminal tail interaction (Klebsiella pneumoniae); AlphaScreen SSBct-PriA binding, biotinylated peptide; inhibition, % at 33 µM; actives 0.6% (n = 430,000); AID 1272365, 2023; in the data active = inhibition mostly above about 37%, no sharp cut-off; inactive = mostly below about 20%;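 also: plate controls were negative control peptide for no effect and reference peptide for full effect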
# An asterisk follows results filed as active; · = no result given; ! = a repeat was not active.
SMILES,SARS 3CLpro inh,BJeLR lethal,PrP UTR inh,PrPC surface inh,PriA SSB inh
COc1cc(NC(=O)CN2C(=O)NC(c3ccccc3)(c3ccccc3)C2=O)cc(OC)c1,1,-11,-35,0,45*
Cc1cccc(N=C2NN=C(c3ccccc3F)CS2)c1C,-1,1,-31,5,44*
N#CC1=C(N)Oc2cc(O)ccc2C1c1ccccc1 (stereo not given),-3,2,8,5,-12
N#Cc1cc([N+](=O)[O-])ccc1Oc1cccc(C=NNC(=O)c2cccc(Cl)c2)c1,·,·,·,·,5
Oc1ccc(C=NN2CCCCC2)c(O)c1O,·,·,·,·,-5
Cc1cccc(S(=O)(=O)Nc2ccc(-c3ccc4nnc(-c5ccccn5)n4n3)cc2)c1,·,·,·,·,79*
COc1ccc(-c2sc(Nc3ccccc3)n[n+]2-c2ccc(F)cc2)c(C)c1C,-3,11,5,0,42*
Cc1cc(C)n2c(=O)c3ccc(Cl)cc3nc2c1C#N,1,2,-26,-1,-16
CCOC(=O)C(C)Sc1ccc2nnc(-c3ccccn3)n2n1 (stereo not given),·,·,·,·,76*
Cc1cc(C)n(CC(=O)NN=Cc2ccco2)n1,·,·,·,·,1
O=C(N/N=C/c1cccc(O)c1)c1ccc(NC(=O)C2CCCCC2)cc1,2,0,-5,1,·
COc1cc(OC)c2ccc(=O)oc2c1C(CCN1CCN(c2ccccc2)CC1)c1ccc(N(C)C)cc1 (stereo not given),·,2,-12,-6,55*
CN(C)c1ccc(/C=C2/SC(=O)N(CCN=C3NS(=O)(=O)c4ccccc43)C2=O)cc1,2,1,-48,-4,7
CSC(=S)NN=C(C)c1cccc(C)n1,·,·,11,-2,55*
O=C(Nc1nc(-c2ccccn2)cs1)c1ccccc1F,·,·,·,·,94*
CC(Oc1ccccc1)C(=O)NC1C(=O)N2C1SC(C)(C)C2C(=O)O (stereo not given),1,2,-18,-9,-9
CCCCn1c(NS(=O)(=O)c2ccccc2)c(C(=O)OCC)c2nc3ccccc3nc21,1,4,-9,-4,33
C=CCOCC(O)CN1CCN(c2cccc(Cl)c2)CC1 (stereo not given),·,·,·,·,6
COC(=O)c1ccc(C(=O)N(CCN(C)C)c2nc3c(F)cccc3s2)cc1,·,·,·,·,-3
O=C(CSc1ccc(-c2ccccc2)nn1)NC1CCCCC1,-1,8,-24,-4,-18
CS(=O)(=O)N(Cc1ccc(C(=O)Nc2ccccc2Sc2ccccc2)cc1)c1ccccc1,13*,1,-6,5,-6
O=C(NCC(c1cccc2ccccc12)N1CCCC1)C(=O)Nc1ccc2c(c1)OCCO2 (stereo not given),·,·,·,·,48*
Cc1ccc(-n2cc(C(=O)N3CCN(c4cccc(Cl)c4)CC3)nn2)cc1,·,·,·,·,6
CC(C)(C)NC(=O)N1CCC(c2nnc(-c3ccco3)s2)CC1,·,·,·,·,-6
N#CC1=C(N)Oc2c(ccc3cccnc23)C1c1cccnc1 (stereo not given),-2,9,-13,-13,88*
SMILES,SARS 3CLpro inh,BJeLR lethal,PrP UTR inh,PrPC surface inh,PriA SSB inh
N#Cc1ccc(COCC2CCN(C(=O)CC3CCCC3)CC2)cc1,·,·,·,·,-11
COc1ccc(NC(=O)CSc2ccccc2)c([N+](=O)[O-])c1,-2,4,-58,-22,26
CCOc1ccc(NC(=O)Nc2ccc(Br)cn2)cc1,1,-4,-35,9,82*
O=C1C=CC2(O[C@H](c3ccccc3)[C@@H](c3ccccc3)O2)[C@H](Sc2ccccc2O)C1,·,·,36,89*,-9
CC(=O)Nc1ccc(NC(=O)CSc2ccc3nnc(-c4ccccn4)n3n2)cc1,-4,-4,-13,0,39*
COc1ccc(S(=O)(=O)Nc2c(C(=O)O)[nH]c3ccc(OC)cc23)c(OC)c1,-40,2,-15,-4,106*
CC(C)Nc1ccc(Nc2ccnc3cc4ccccc4cc23)cc1,-3,44,-22,-4,97*
O=[N+]([O-])c1ccccc1N=Nc1ccc(O)cc1,·,1,-23,-3,43*
S=c1nc[nH]c2c1oc1ccccc12,·,·,·,·,11
CC(=O)Nc1ccc(NC(=O)COc2cccc3c2OC(C)(C)C3)cc1,1,-1,-32,-1,4
CC(C=NNC(=S)Nc1cccc(S(=O)(=O)N(C)C)c1)c1ccccc1 (stereo not given),·,·,·,·,5
O=C(CSc1n[nH]c(-c2ccccn2)n1)Nc1cccc(Cl)c1,-4,4,10,16,88*
O=S(=O)(NC1CCC(Oc2ncccn2)CC1)c1ccc2c(c1)OCCO2 (stereo not given),·,·,·,·,0
CC(C)(C)n1nc2c(c1NC(=O)C(=O)NCc1ccccn1)CS(=O)(=O)C2,·,·,·,·,-16
COc1ccc(C(=O)NCCc2ccc3c(c2)CCCN3C)c(OC)c1,·,·,·,·,62*
COc1ccc(Cl)c2sc(N(CCN(C)C)C(=O)c3ccc4c(c3)OCCO4)nc12,·,2,-12,-8,16
CCS(=O)(=O)Nc1ccc2c(c1)N(CCOC)CCC2,·,·,·,·,-14
CCN(CCO)c1ccc(Nc2cc(-c3ccc(-c4ccccc4)cc3)ncn2)cc1,·,·,·,11,·
Cc1nc(SCC(=O)Nc2ccc(Cl)cc2[N+](=O)[O-])nc(C)c1C,4,3,-17,-8,39*
C[C@H](NC(=O)c1ccco1)C(=O)Nc1nc(-c2ccccn2)cs1,·,·,-8,4,53*
Cc1nnsc1C(=O)N/N=C/c1ccc2ccccc2c1O,1,61*,48,-2,·
Cc1nn(-c2ccccc2)c(Cl)c1/C=N/Nc1nc2ccccc2[nH]1,1,9,-54,-2,·
COC(=O)c1cc(NC(=O)CN(c2ccccc2OC)S(=O)(=O)c2ccccc2)ccc1Cl,13*,4,-21,3,11
O=C(OCN1C(=O)c2ccccc2C1=O)c1ccc(Cl)cc1,·,·,·,·,-10
CCN(CC)C(=O)CSc1ncnc2sc(C)c(C)c12,-3,-4,-26,3,-18
SMILES,SARS 3CLpro inh,BJeLR lethal,PrP UTR inh,PrPC surface inh,PriA SSB inh
O=C1c2ccccc2-c2onc3c(N4CCOCC4)cc(N4CCOCC4)c1c23,·,·,·,·,38
Cc1c2ccncc2c(C)c2c1[nH]c1ccccc12,-9,19,3,·,-1
Clc1cc2c(c3ncccc13)OCN(CCCN1CCOCC1)C2,·,·,·,·,105*
CCOc1ccc(-c2nc(C#N)c(N3CCCCC3)o2)cc1,·,·,·,·,94*
Cc1cc2ncc(CCCNC(=O)c3cnn(-c4ccccc4)c3C)cn2n1,·,·,·,·,-1
CN1CCN(C(CNC(=O)c2c(F)cccc2Cl)c2ccc3c(c2)CCCN3C)CC1 (stereo not given),·,·,·,·,-4
COc1ccc(C)cc1NC(=O)CSc1cc(-c2ccccn2)nc(C)n1,·,·,·,·,42
CNC(=S)N=CNOCc1ccc(Cl)cc1Cl,·,·,·,·,-25
O=C(Nc1ccncc1)C1COc2ccccc2O1 (stereo not given),-1,6,-24,-1,-7
NCc1nc(-c2ccccn2)n[nH]1,·,·,·,·,116*
